This is a sample that favours compounds with a hit; in the whole collection about 2.4% have one here.
Nrf2 inh = Nrf2 pathway inhibition | AID 504444 | Potency, µM (titrated, usually from 46 µM), for inactives: at the highest dose activity change, negative = inhibition, hits mostly inhibitors | A549 ARE-Fluc reporter, luciferase luminescence, 18-24 h | 360,000 tested, 2.1% active; further: on the % scale 0 is the no-effect control and ±100 the full control effect; nearly all actives have a fitted effect of over 60% in size
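Cells were seeded and rested 2 h, then exposed to compounds for 18-24 h. CellTiter-Fluor was read first as a viability measure. BugLite was added 15 min before the final luminescent read of ARE-luciferase activity in A549 cells.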
Epigenetic reg = epigenetic control regulation, reporter derepression. murine LDR cells, GFP reporter derepression, 30 h. Potency, µM (titrated, usually from 53.9 µM), without a hit: at the top dose GFP activation, actives largely listed as activators. 280,000 tested, 0.2% active. AID 1865; further: % of control where 0% means no effect; nearly all actives have a fitted effect of over 60% in size
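Readout is the number of GFP-expressing murine LDR cells, counted by cytometry following washing. Cells were treated with compound for 30 h at 37 C; the stably integrated CMV-GFP locus is normally silent.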
PINK1 expr mod = changes PINK1 expression | PINK1 immunofluorescence, high-content cytometry, 24 h | Potency, µM (highest dose often 76.6 µM), inactives show at the highest dose activation (PINK1 increase), usual class: activators | 410,000 tested, 0.2% active | AID 624263; active means well fitted activation curve with a large enough effect; inconclusive means small, poorly fitted or top-dose-only effect; cell line not stated here; further: % of control where 0% means no effect; nearly all actives have a fitted effect of over 65% in size
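Compound titrations (5 concentrations, 24 h) on a stable cell line; DMSO and CCCP controls. Endpoint: fixed-cell PINK1 immunofluorescence with mitochondrial, cell and nuclear markers, scanned by microplate cytometer.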
A549 tox = kills or reduces viability of A549 cells in Nrf2 counter-screen. A549 ARE-Fluc cells, CellTiter-Fluor viability, 18-24 h. Potency, µM (titrated, usually from 46 µM), for the others: at the top dose activity change, negative = cytotoxicity, hits mostly inhibitors. 390,000 tested, 0.16% active; further: on the % scale 0 is the no-effect control and ±100 the full control effect
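A549 ARE-Fluc cells in 5% FBS OPTI-MEM, 5000 cells/well, rested 2 h then exposed to compounds in concentration-response for 18-24 h at 37 °C. Viability by CellTiter-Fluor fluorescence (Ex 405/Em 525) after 30 min; luciferase luminescence (BugLite, 15 min, RT) read afterwards.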
Nrf2 activator = Nrf2 pathway activation. AREc32 ARE-luciferase reporter (MCF7-derived line), luminescence, 24 h. 410,000 tested, 0.31% active. Potency, µM (doses to about 46.1 µM), without a hit: at the highest dose activation, most hits filed as activators; further: % of control where 0% means no effect; nearly all actives have a fitted effect of over 65% in size
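For detection, Steady-Glo was added and plates sat 30 min at RT; before that, AREc32_Fluc cells grown overnight in OPTI-MEM/5% FBS had been treated with 23 nL compound for 24 hr at 37 deg C.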
An asterisk follows results filed as active; ! = not active in a repeat; [ ] = dose if it differs, or a comment. Unless noted, the call rests on the fitted dose curve; in most records, active means well fitted curve in the direction sought with a large enough effect; inconclusive means small, poorly fitted or top-dose-only effect, or another doubt; inactive means no such curve, though single readings can be large; an effect the other way counts as inactive or inconclusive. Potency means the concentration at half of the fitted maximal effect.

`COc1cccc(CCNc2ncnc3sc(C(=O)N4CCOCC4)c(C)c23)c1` gave PINK1 expr mod -1%.
`Cc1cc(-n2nnc3ccccc32)nc2ccccc12` gave Nrf2 inh inconclusive, Epigenetic reg 9%, PINK1 expr mod 2%, A549 tox -11% and Nrf2 activator 10%.
`O=C(c1cc(-c2ccco2)on1)N1CCCc2ccccc21` gave Nrf2 inh inconclusive, Epigenetic reg 0%, PINK1 expr mod 0%[38.3 µM], A549 tox 13% and Nrf2 activator 11µM*.
Screening O=C(NC(=S)Nc1ccc(Cl)cn1)c1cccs1 returned Nrf2 inh inconclusive, Epigenetic reg -1%, PINK1 expr mod 3%, A549 tox 3% and Nrf2 activator 6.3µM*.
For COC(=O)c1cc(NC(=O)c2cccc(C(F)(F)F)c2)c(=O)oc1C the results were Nrf2 inh inconclusive, Epigenetic reg -4%, PINK1 expr mod 6%, A549 tox 2% and Nrf2 activator 27%.
For COc1ccc(S(=O)(=O)N2CCN(Cc3ccc(Cl)cc3)CC2)cc1 the results were Nrf2 inh inconclusive, Epigenetic reg 0%, A549 tox -2% and Nrf2 activator -1%.
Screening CCOc1cc(/C=C/C(=O)c2ccc3c(c2)OCCO3)ccc1OCC(=O)N(C)C returned Nrf2 inh -17%, PINK1 expr mod -1%, A549 tox 2% and Nrf2 activator 11µM*.
For Cc1ncc2c(c1CNS(=O)(=O)N(C)C)CCN(C(=O)/C=C/c1ccccc1F)C2 the results were PINK1 expr mod 0%.
For COc1cccc(NC(=O)Nc2cccn(Cc3ccccc3)c2=O)c1 the results were Nrf2 inh 12µM*, Epigenetic reg -1%, PINK1 expr mod -4%, A549 tox -28% and Nrf2 activator 6%.
For COc1ccc(NC(=O)c2ccco2)cc1NC(=O)c1cc(Cl)ccc1OC the results were Nrf2 inh -19%, Epigenetic reg 4%, PINK1 expr mod 1%, A549 tox -5% and Nrf2 activator 3%.
COc1ccc(-c2c[n+]3c(n2-c2ccc(C)cc2)CCCCC3)cc1 was read as Nrf2 inh inconclusive, Epigenetic reg 0%, PINK1 expr mod inconclusive, A549 tox -18% and Nrf2 activator 4%.
For CCNc1nc(NCc2ccccc2)nc(SCC(=O)Nc2ccccc2)n1 the results were Nrf2 inh 23µM*, Epigenetic reg 0%, PINK1 expr mod inconclusive, A549 tox -16% and Nrf2 activator 4%.
Screening Cc1nn(-c2ccccc2)c(Cl)c1C(=O)OC(C)C(=O)NC(=O)NC1CCCCC1 (configuration not stated) returned Nrf2 inh inconclusive, Epigenetic reg 3%, PINK1 expr mod 0%, A549 tox -12% and Nrf2 activator 2%.
O=C(Nc1cccc(O)c1)c1cc(-c2ccc3c(c2)OCO3)on1 was read as Nrf2 inh 15µM*, PINK1 expr mod -1%, A549 tox 1% and Nrf2 activator -1%.
C(=N\n1cnc2ccccc21)/c1cccnc1 was read as Nrf2 inh 14%, Epigenetic reg 1%, PINK1 expr mod -3%, A549 tox 12% and Nrf2 activator 2%.
For CC1=C(C(N)=O)C(c2cccs2)n2nc(-c3cccc(Cl)c3)nc2N1 (configuration not stated) the results were Nrf2 inh 13µM*, Epigenetic reg 0%, PINK1 expr mod -2%, A549 tox 0% and Nrf2 activator 18%.
O=C1C=CC(=O)N1CCCCCCCCCCN1C(=O)C=CC1=O was read as Nrf2 inh 26µM*, PINK1 expr mod -2%, A549 tox inconclusive and Nrf2 activator inconclusive.
`O=C(/C=C/c1cc(Br)ccc1F)OCC(=O)N1CCCC1` gave Nrf2 inh 0%, PINK1 expr mod 1%, A549 tox -1% and Nrf2 activator 11µM*.
Cc1nc([N+](=O)[O-])cn1CC(O)c1ccc2c(c1)OCCO2 (configuration not stated) was read as PINK1 expr mod 1%.
`O=Cc1c2[nH]c3ccccc3c2cc2[nH]c3ccccc3c12` gave Epigenetic reg 13µM*!.
`CCCCCC(=O)Nc1cccc(C2=NOC3(C2)C[C@@H](C(N)=O)N(C(=O)CC(c2ccccc2)c2ccccc2)C3)c1` (some centres not stated) gave Nrf2 inh 21µM*, Epigenetic reg 2%, PINK1 expr mod 6%, A549 tox inconclusive and Nrf2 activator -3%.
For NS(=O)(=O)c1ccc(N/N=C2/CCCCC2C2CCCCC2)c([N+](=O)[O-])c1 (configuration not stated) the results were Nrf2 inh 21µM*, Epigenetic reg 10%, PINK1 expr mod -2%, A549 tox inconclusive and Nrf2 activator -2%.
For COc1ccc(NC(=O)c2ccc(COc3ccccc3OC)o2)cc1OC the results were Nrf2 inh -15%, Epigenetic reg 1%, PINK1 expr mod 1%, A549 tox 0% and Nrf2 activator 7%.
CCOC(=O)N1CCN(c2ncnc3c2[nH]c2ccc(F)cc23)CC1 was read as Nrf2 inh 15µM*, Epigenetic reg -1%, PINK1 expr mod 3%, A549 tox -14% and Nrf2 activator 3%.
For CCCCN(CCCC)CC(O)c1cc(Cl)cc2c1-c1ccc(Cl)cc1C2=Cc1ccc(Cl)cc1 (configuration not stated) the results were PINK1 expr mod 2%.
For COc1ccc(-c2nc3ccc(NC(=O)CO)cc3c(=O)n2Cc2cccc(Cl)c2)cc1COc1ccc(NC(C)=O)cc1 the results were Nrf2 inh inconclusive, PINK1 expr mod 1% and A549 tox -13%.
Screening Cc1cccc(N2CCN(C(=O)C3CCN(S(=O)(=O)Cc4ccccc4)CC3)CC2)c1C returned Nrf2 inh -3%, Epigenetic reg -3%, PINK1 expr mod 0%, A549 tox -3% and Nrf2 activator -1%.
For CCN(CC)c1ccc2cc(-c3nnc(-c4cccc(Cl)c4)o3)c(=O)oc2c1 the results were Nrf2 inh 7%, Epigenetic reg inconclusive, PINK1 expr mod 18%, A549 tox 15% and Nrf2 activator 5%.
Cc1nnc(SCc2ccccc2)c2cc3sccc3n12 was read as Nrf2 inh 7%, Epigenetic reg 1%, PINK1 expr mod 1%, A549 tox 15% and Nrf2 activator 15%.
`CC(=O)c1c(C)[nH]c(C(=O)CSc2nnc(C3CCCCC3)n2N)c1C` gave Nrf2 inh 21µM*, Epigenetic reg -1%, PINK1 expr mod -1%, A549 tox -9% and Nrf2 activator 0%.
For Cc1ccc(-c2nnc(N3CCCCCC3)c3ccccc23)cc1 the results were Nrf2 inh 23µM*, PINK1 expr mod inconclusive, A549 tox inconclusive and Nrf2 activator 0%.
